The record followed here is PubChem BioAssay.

Assay [1] in a line: yeast TOR pathway RPL19A-GFP modulators, primary screen, cell-based, S. cerevisiae, multiplex flow cytometry (AID 1862; in the data active = percent of DMSO control GFP below about 86%;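 also: lower values mimic rapamycin by blocking the RPL19A rise seen in DMSO cells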). The following applies: S. cerevisiae RPL19A-GFP strain, flow cytometry fluorescence, 3 h; at 10 µM; stronger effect = lower value. (A flow cytometer gives signals particle by particle.)
Assay [2] is described as follows: modulators of MEP2-GFP levels in yeast, primary screen, S. cerevisiae, multiplex flow cytometry (AID 1867;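 active = GFP response, as percent of the DMSO control, above the screen-wide mean plus 3 SD, about 139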;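 also: median GFP channel fluorescence of barcode-gated MEP2-GFP cells measured by flow cytometry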). The following applies: S. cerevisiae MEP2-GFP strain, 3 h, at 10 µM, stronger effect = higher value, 100% means same as DMSO wells.
The nature of assay [3]: modulators of CIT2-GFP expression in yeast, primary screen, S. cerevisiae, GFP fusion, multiplex flow cytometry (AID 1870).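 Also: barcoded CIT2-GFP strain pooled with four other GFP strains with rapamycin as positive control; median GFP fluorescence per well over plate mean of DMSO wells so 100% = DMSO.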 The following applies: 3 h, at 10 µM, stronger effect = higher value.
The nature of assay [4]: modulators of LAP4-GFP expression in yeast, primary screen, S. cerevisiae, multiplex flow cytometry (AID 1873;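 active = GFP signal, as percent of the solvent control, above the screen mean plus 3 SD, about 149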). The following applies: 3 h, at 10 µM, stronger effect = higher value.
Assay [5] is described as follows: modulators of AGP1-GFP expression in yeast TOR pathway, primary screen, cell-based, multiplex flow cytometry, S. cerevisiae (AID 1887;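 active = GFP signal above the screen-wide mean plus 3 SD, that is over about 124.5% of the solvent control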;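 also: AGP1-GFP fusion strain of S. cerevisiae within a five-strain barcoded multiplex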). The following applies: 3 h, at 10 µM, stronger effect = higher value.
Assay [6] is described as follows: inhibitors of CD8+ T cell-vesicle binding, pilot screen, LFA-1/ICAM-1 modulator project, MLPCN validation set, flow cytometry (AID 2523;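 active = response below a set limit, under 55% cells CD8-positive and vesicle-bound, and CD8 cells' 90th-percentile brightness under 279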;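 as to vesicle binding response: mean PE anti-B7-1 fluorescence of CD8+ cells relative to row control; 100% = QL9-loaded vesicles with DMSO vehicle in the same plate row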). The following applies: 2C mouse CD8+ T cells, at 7 µM, stronger effect = lower value; double positive events: measured here: CD8+/vesicle+ event percentage.
The target in assay [7] is Integrin beta-1 (Homo sapiens) + Integrin alpha-4 (Homo sapiens) (UniProt P13612+P05556). As to the kind of experiment: inhibition of HUTS-21 binding to VLA-4, pilot screen, VLA-4 allosteric modulator project, U937 cells, HUTS-21 mAb, flow cytometry, validation set (AID 2674;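 active = inhibition above 50%, about 3 SD of the validation set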;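 also: antibody binding induced by the VLA-4 ligand LDV present at three times its Kd; 0% = LDV ligand with antibody and no compound and 100% = antibody without LDV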). The following applies: HUTS-21 LIBS mAb binding, at 6.7 µM, stronger effect = higher value, binding induced by LDV ligand.
Sequence of Integrin beta-1 (Homo sapiens) + Integrin alpha-4 (Homo sapiens) (P05556 whole entry, looked up): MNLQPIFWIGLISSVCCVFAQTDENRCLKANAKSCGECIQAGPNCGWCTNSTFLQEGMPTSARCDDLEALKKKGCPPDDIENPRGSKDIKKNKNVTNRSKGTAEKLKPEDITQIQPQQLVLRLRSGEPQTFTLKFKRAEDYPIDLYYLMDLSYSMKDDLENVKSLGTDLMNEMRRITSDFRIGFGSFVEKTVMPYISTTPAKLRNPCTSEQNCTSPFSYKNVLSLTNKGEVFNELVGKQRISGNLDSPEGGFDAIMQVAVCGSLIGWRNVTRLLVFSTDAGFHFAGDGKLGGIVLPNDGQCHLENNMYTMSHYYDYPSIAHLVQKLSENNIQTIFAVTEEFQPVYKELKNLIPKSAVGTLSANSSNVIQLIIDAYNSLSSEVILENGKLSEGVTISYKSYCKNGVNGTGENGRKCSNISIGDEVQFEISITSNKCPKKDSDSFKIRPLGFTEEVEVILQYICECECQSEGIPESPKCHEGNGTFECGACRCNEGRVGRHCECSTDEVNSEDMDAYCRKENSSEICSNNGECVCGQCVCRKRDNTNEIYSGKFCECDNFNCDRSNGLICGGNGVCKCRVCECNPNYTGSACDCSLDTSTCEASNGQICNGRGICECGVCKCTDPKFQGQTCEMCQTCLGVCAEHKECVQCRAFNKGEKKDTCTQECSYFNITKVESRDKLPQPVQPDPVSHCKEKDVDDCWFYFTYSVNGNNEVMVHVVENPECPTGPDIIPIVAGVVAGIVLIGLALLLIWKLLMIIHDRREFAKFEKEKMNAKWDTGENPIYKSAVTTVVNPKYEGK
Sequence of Integrin beta-1 (Homo sapiens) + Integrin alpha-4 (Homo sapiens) (P13612 whole entry, looked up): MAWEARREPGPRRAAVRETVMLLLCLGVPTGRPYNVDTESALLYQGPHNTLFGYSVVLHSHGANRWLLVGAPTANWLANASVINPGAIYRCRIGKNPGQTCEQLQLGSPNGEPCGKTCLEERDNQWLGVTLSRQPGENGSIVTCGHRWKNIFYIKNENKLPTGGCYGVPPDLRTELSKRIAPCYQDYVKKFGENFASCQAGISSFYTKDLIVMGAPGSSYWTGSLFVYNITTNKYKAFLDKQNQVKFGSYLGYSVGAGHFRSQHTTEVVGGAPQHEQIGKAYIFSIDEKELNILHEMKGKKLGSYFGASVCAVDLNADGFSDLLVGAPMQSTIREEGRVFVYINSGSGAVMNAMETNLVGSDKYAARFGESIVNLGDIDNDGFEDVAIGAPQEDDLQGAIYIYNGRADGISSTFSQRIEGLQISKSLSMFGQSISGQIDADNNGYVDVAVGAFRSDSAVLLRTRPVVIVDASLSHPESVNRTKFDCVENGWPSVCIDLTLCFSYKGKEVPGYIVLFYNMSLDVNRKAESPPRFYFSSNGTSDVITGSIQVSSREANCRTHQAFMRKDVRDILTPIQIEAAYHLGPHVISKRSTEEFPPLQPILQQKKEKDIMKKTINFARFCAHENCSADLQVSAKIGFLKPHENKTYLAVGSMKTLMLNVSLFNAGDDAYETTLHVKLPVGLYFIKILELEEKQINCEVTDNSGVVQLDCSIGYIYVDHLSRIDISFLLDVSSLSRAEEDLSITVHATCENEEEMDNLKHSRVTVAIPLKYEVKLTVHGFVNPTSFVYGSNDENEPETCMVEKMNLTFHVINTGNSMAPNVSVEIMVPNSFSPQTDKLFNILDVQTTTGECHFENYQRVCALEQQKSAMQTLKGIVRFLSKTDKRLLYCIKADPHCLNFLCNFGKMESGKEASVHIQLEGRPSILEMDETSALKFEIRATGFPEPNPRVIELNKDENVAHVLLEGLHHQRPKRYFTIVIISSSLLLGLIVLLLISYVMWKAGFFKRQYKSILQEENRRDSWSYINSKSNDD

A short description of assay [8]: superoxide lowering in aged yeast cells, pilot screen, validation compound set (AID 2706;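 active = superoxide response below 65% of plate, a cut near 3 SD across the whole screen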;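 also: yeast exposed to compound for one week at 30 degrees C before staining; 100% = mean of all compound wells on the same plate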). The following applies: S. cerevisiae aging, superoxide DHE fluorescence; at 10 µM; stronger effect = lower value.
The target of assay [9] is Beta-adrenergic receptor kinase 1 (Homo sapiens) (UniProt P25098). As to the kind of experiment: GRK2 binders displacing RNA aptamer, biochemical, validation, human GRK2, bead flow cytometry (AID 488806;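 active = aptamer binding inhibition above 30%, about 3 SD of noise from non-fluorescent compounds; inactive = inhibition at or below 30%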). The following applies: bead-bound GRK2, FAM-aptamer displacement, at 10 µM, stronger effect = higher value.
Sequence of Beta-adrenergic receptor kinase 1 (Homo sapiens) (P25098 whole entry, looked up): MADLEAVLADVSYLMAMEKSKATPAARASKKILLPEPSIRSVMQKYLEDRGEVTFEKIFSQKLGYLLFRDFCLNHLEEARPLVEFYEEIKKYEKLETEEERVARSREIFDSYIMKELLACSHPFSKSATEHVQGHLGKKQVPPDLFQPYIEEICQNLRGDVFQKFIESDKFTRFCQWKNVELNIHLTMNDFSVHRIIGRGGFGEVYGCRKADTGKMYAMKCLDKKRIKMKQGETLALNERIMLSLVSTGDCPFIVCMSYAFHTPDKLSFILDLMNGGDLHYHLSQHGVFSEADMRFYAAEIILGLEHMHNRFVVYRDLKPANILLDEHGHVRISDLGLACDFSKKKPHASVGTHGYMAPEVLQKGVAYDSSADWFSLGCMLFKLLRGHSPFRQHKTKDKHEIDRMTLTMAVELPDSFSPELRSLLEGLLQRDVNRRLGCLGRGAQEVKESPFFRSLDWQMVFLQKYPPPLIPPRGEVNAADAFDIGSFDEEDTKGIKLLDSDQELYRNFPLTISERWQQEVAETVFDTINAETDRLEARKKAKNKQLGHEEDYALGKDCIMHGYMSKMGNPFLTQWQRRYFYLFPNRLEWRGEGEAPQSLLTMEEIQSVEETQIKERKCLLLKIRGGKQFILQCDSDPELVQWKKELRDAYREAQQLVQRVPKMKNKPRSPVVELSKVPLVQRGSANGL
Assay [10] addresses Beta-2 adrenergic receptor (Homo sapiens) (UniProt P07550). As to the kind of experiment: beta2AR agonists driving receptor internalization, pilot screen, cell-based, FAP fluorogen, flow cytometry, validation set (AID 504459;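 active = percent response above 42, roughly 3 SD of non-fluorescent test compounds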;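 also: agonist-driven loss of surface beta2AR via internalization measured by FAP dye flow cytometry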). The following applies: Am2.2-beta2AR cells, FAP surface receptor flow cytometry; at 10 µM; stronger effect = higher value.
Assay [11] has as its target AP-2 complex subunit beta (Homo sapiens) (UniProt P63010). The assay is described as follows: inhibitors of arrestin peptide binding to AP2, pilot screen, biochemical, validation set, GST-AP2 beads, flow cytometry (AID 504541;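 active = inhibition above 54%, about 3 SD of non-fluorescent compounds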;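 also: AP2 carries R879A mutation and is captured from E. coli lysate; bead-bound FITC arrestin peptide fluorescence measuring arrestin peptide binding to AP2; 0% = DMSO wells and 100% = excess unlabeled arrestin peptide control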). The following applies: FITC arrestin peptide, at 10 µM, stronger effect = higher value, AP2 beta2 appendage fragment, R879A mutant.
Assay [12] can be described thus: yeast V-ATPase proton transport modulators, S. cerevisiae, pHLuorin, HTS validation (AID 504600; in the data active = response above about 15%;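 also: plate controls were DMSO for no effect and reference compound for full effect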). The following applies: S. cerevisiae pHLuorin cytosolic pH, at 10 µM, stronger effect = higher value.
The subject of assay [13] is anti-desmoglein-3 scFv antibody binding to human DSG3. The assay is described as follows: inhibitors of anti-DSG3 scFv binding to DSG3, pilot screen, biochemical, validation compound set, bead-based, flow cytometry (AID 588368;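 active = binding below the plate cutoff, the plate median minus 3 SD, with a reading above zero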;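 also: signal is the median channel fluorescence of bead-bound GFP antibody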). The following applies: Protein G beads, DSG3-Fc, scFv-GFP binding, at 10 µM, stronger effect = lower value.
Assay [14] in a line: inhibitors of fungal efflux pumps CDR1, CDR2, MDR1, pilot screen, validation compound set, multiplex, phenotypic (AID 588506;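 active = efflux inhibition above 0.42, the validation set average plus 4 SD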;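 also: Nile Red retained in cells so higher fluorescence means more efflux inhibition; 0 = negative control wells and 1 = enniatin B 25 µM full block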). The following applies: S. cerevisiae pump-expressing triplex, Nile Red efflux flow cytometry; at 10 µM; stronger effect = higher value; the pumps come from Candida albicans.
Assay [15] addresses ATP-binding cassette sub-family B member 6 (Homo sapiens) (UniProt Q9NP58). As to the kind of experiment: ABCB6 transporter inhibitors, pilot screen, K562-ABCB6 cells, flow cytometry, validation set (AID 588550;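 active = inhibition above the screen-wide mean plus 3 SD, about 51%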;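 also: 0% = DMSO wells and 100% = benzethonium chloride 70 µM positive control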). The following applies: K562-ABCB6 porphyrin accumulation, 1 h, at 10 µM, stronger effect = higher value.
Assay [16] in a line: promoters of myeloid differentiation in arrested cells, primary screen, cell-based, GFP/MAC1 double positive, flow cytometry, validation set (AID 588685;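 active = differentiation response of at least 50%, scaled between solvent and reference control, from cells with both markers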;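 also: compound exposure lasts four days before antibody staining and flow analysis; 0% = DMSO wells and 100% = 5 µM fulvestrant positive control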). The following applies: ER-HoxA9 marrow cells, stronger effect = higher value, normalized: vehicle 0, fulvestrant 100.

Results filed as inconclusive are left out. Active and inactive are the calls of the source.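 The calls were made as follows, unless noted: active = percent response above a set limit, the screen-wide mean plus 3 SD (cut at about 130% in these data); inactive = the rest.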

Sequence of AP-2 complex subunit beta (Homo sapiens) (P63010 whole entry, looked up, the tested form may be a part, one chain of several): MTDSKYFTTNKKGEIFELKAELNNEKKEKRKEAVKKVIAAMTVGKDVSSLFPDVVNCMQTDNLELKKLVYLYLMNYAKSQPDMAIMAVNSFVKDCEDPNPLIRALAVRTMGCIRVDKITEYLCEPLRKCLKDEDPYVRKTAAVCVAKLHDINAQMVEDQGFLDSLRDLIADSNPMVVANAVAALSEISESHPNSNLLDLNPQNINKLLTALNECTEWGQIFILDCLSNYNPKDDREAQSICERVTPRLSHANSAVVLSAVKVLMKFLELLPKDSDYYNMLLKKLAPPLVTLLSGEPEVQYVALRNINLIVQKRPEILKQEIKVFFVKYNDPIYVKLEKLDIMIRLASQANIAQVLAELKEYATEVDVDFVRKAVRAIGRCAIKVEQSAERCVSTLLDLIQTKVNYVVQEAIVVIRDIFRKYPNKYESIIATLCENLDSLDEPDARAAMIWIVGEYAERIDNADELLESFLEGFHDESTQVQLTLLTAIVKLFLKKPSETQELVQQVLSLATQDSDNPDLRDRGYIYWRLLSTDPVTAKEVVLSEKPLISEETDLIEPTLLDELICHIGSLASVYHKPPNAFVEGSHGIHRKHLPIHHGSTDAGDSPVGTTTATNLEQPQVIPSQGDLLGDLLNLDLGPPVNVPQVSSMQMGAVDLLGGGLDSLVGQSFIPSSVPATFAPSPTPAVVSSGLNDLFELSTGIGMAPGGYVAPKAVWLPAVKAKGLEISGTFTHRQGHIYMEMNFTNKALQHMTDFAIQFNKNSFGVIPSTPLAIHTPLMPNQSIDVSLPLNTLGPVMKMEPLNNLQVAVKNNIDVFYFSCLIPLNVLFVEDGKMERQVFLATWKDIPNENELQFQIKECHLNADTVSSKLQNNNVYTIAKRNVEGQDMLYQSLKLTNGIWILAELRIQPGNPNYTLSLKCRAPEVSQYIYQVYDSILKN
Sequence of ATP-binding cassette sub-family B member 6 (Homo sapiens) (Q9NP58 whole entry, looked up): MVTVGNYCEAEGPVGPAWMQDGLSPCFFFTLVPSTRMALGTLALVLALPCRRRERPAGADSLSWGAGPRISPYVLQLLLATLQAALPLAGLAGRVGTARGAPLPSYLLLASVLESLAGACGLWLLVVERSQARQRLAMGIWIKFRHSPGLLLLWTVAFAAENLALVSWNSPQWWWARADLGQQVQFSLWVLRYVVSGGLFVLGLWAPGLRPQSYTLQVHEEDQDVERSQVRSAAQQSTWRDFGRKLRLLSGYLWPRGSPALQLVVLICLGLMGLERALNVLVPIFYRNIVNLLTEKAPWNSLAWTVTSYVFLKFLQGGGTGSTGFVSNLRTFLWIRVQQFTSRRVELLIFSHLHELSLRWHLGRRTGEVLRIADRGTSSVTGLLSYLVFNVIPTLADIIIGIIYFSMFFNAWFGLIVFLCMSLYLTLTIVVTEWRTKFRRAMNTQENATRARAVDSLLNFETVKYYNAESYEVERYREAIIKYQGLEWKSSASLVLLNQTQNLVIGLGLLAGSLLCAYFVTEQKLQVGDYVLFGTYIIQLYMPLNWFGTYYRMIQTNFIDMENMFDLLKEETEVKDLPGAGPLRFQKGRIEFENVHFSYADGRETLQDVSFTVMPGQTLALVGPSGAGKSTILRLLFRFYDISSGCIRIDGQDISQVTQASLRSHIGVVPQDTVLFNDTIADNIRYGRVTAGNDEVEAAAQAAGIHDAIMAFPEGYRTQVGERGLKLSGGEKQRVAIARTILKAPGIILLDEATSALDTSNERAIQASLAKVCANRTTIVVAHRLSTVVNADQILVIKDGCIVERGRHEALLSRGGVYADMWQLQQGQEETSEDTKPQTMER
Sequence of Beta-2 adrenergic receptor (Homo sapiens) (P07550 whole entry, looked up): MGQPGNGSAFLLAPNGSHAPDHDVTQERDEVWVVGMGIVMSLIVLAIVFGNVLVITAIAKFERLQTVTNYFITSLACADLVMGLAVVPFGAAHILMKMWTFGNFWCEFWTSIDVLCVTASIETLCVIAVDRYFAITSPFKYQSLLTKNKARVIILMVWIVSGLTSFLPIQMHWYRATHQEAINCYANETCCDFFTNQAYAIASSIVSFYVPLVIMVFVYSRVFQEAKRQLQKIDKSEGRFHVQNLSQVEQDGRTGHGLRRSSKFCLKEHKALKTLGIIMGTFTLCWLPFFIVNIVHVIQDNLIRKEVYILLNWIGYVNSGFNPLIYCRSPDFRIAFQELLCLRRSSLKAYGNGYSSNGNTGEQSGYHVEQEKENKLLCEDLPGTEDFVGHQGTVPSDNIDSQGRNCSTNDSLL

As a reminder, the inhibition is the relative decrease from the control value, in per cent. As to `COc1ccc(C2=NOC(COc3ccc4c(C)cc(=O)oc4c3)C2)c(OC)c1` (stereo not given), in [1], the percent of DMSO control GFP was 99% (inactive). The GFP response vs DMSO in assay [2] is 94.6% (inactive); in [4] it was 116% (inactive). In assay [3], the percent response of DMSO control was 96% (inactive). Moreover, in assay [5], the GFP response, % of DMSO is 91.3% (inactive). In assay [6], this compound came in with a double positive events of 62.4%. Further, the vesicle binding response in [6] was 171% (inactive). The inhibition in assay [7] was -11.8% (inactive); in assay [11], 2.4% (inactive); in assay [15], 10% (inactive). Also, the superoxide response (% of plate) in assay [8] is 99.1% (inactive). In assay [9], the aptamer binding inhibition was 4% (inactive). Further, the results for the response in assay [10] and in assay [12] were 12.7% (inactive) and 1.1% (inactive), respectively. For the same compound, the binding (% of control) in assay [13] is 95.6% (inactive). In assay [14], the efflux inhibition (fraction of control) is 0.04 (inactive). Besides, the differentiation response in [16] was 3.45% (inactive).
With `O=C(/C=C/c1c[nH]c2ccccc12)c1cccc2ccccc12`, in [1], the percent of DMSO control GFP was 106% (inactive). Besides, the results for the GFP response vs DMSO in assay [2] and in assay [4] were 103% (inactive) and 132% (inactive), respectively. For the same compound, the percent response of DMSO control in [3] is 92.9% (inactive). In [5], the GFP response, % of DMSO was 94.9% (inactive). The compound further registered a double positive events in assay [6] of 61.4%. In addition, the vesicle binding response in [6] is 336% (inactive). Moreover, the inhibition is -72.8% (inactive) in assay [7], -4.72% (inactive) in assay [11] and 6% (inactive) in [15]. The superoxide response (% of plate) in assay [8] was 94% (inactive). Further, in assay [9], the aptamer binding inhibition was 2% (inactive). The figures for the response in assay [10] and in [12] were 63.6% (active) and -1.5% (inactive), respectively. Moreover, in assay [13], the binding (% of control) is 100% (inactive). Further, the efflux inhibition (fraction of control) in assay [14] was 0.19 (inactive). The differentiation response in assay [16] is -12% (inactive).
`COc1cc(CNc2nnnn2C)ccc1OCc1ccc(F)cc1Cl`: the percent of DMSO control GFP in assay [1] was 102% (inactive). Further, the GFP response vs DMSO in [2] is 101% (inactive); in assay [4] it was 92.3% (inactive). In addition, in [3], the percent response of DMSO control is 98.2% (inactive). The GFP response, % of DMSO in [5] is 97.2% (inactive). Moreover, in assay [6], the double positive events was 66.7%. The vesicle binding response in [6] is 150% (inactive). In addition, the values for the inhibition in assay [7], in assay [11] and in [15] were 3.98% (inactive), 16.9% (inactive) and 7% (inactive), respectively. In [8], the superoxide response (% of plate) is 51.5% (active). The aptamer binding inhibition in assay [9] is -1% (inactive). In addition, the response in assay [10] is 15.7% (inactive); in assay [12], 0.17% (inactive). Moreover, the binding (% of control) in [13] is 104% (inactive). Further, the efflux inhibition (fraction of control) in assay [14] was 0.68 (active). The differentiation response in assay [16] is -5.68% (inactive).
Turning to `O=C(O)c1cccnc1Nc1cccc(C(F)(F)F)c1`, the percent of DMSO control GFP in assay [1] is 95.9% (inactive). In addition, the GFP response vs DMSO was 130% (inactive) in [2] and 83.6% (inactive) in assay [4]. Also, the percent response of DMSO control in assay [3] was 110% (inactive). In assay [5], the GFP response, % of DMSO is 93.3% (inactive). In assay [6], this compound displayed a double positive events of 63.3%. The vesicle binding response in assay [6] is 214% (inactive). Moreover, the inhibition in assay [7] is 7.43% (inactive); in [11], 47.1% (inactive); in assay [15], 15% (inactive). In addition, the superoxide response (% of plate) in assay [8] was 98.6% (inactive). In addition, the aptamer binding inhibition in [9] was 6% (inactive). For the same compound, the response in [10] is 6.98% (inactive); in [12] it was -7.29% (inactive). Also, the binding (% of control) in assay [13] was 102% (inactive). Also, the efflux inhibition (fraction of control) in assay [14] was 0.48 (active). The differentiation response in assay [16] is 7.37% (inactive).
On to `OCCC1CN(Cc2nc(-c3ccccc3)cs2)CCN1Cc1ccc(F)cc1` (stereo not given), for which the percent of DMSO control GFP in [1] is 106% (inactive). Besides, the GFP response vs DMSO in assay [2] is 98.7% (inactive); in [4] it was 100% (inactive). In assay [3], the percent response of DMSO control is 115% (inactive). In addition, in assay [5], the GFP response, % of DMSO is 104% (inactive). Also, the double positive events in assay [6] worked out at 68.6%. Further, in [6], the vesicle binding response was 312% (inactive). In addition, the inhibition in assay [7] was -6.45% (inactive); in [11] it was -6.97% (inactive); in assay [15], 9% (inactive). Further, the superoxide response (% of plate) in assay [8] was 103% (inactive). In [9], the aptamer binding inhibition was 0% (inactive). The response in assay [10] was 2.61% (inactive); in assay [12], -2.6% (inactive). Further, the binding (% of control) in assay [13] is 100% (inactive). Moreover, in [14], the efflux inhibition (fraction of control) was 0.31 (inactive). Also, the differentiation response in assay [16] is -6.03% (inactive).
